Source: PubChem BioAssay (National Center for Advancing Translational Sciences (NCATS))
G9a inh: inhibitors of human histone lysine methyltransferase G9a | Q96KQ7 | G9a H3K9 monomethylation, AlphaScreen, 2 h | Potency, µM (titrated, usually from 102 µM), without a hit: at the top dose activity, negative = inhibition, hits mostly inhibitors | actives 8.8% (n = 350,000) | AID 504332; also: potency is read from the fitted curve at half-maximal effect; % is scaled to controls: 0 for no effect and ±100 for the full control effect; nearly all actives have a fitted effect of over 75% in size
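Readings reflect AlphaScreen signal from monomethyl-H3K9 antibody detection. HMT at 20 nM; substrate b-H3K9 500 nM; cofactor SAM 20 uM; 2 h RT reaction; compounds tested as titrations in qHTS with 15 min preincubation.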
HP1b chromo inh: inhibitors of HP1-beta chromodomain binding to methylated histone tails | AlphaScreen HP1-beta / biotin-H3K9me3 peptide binding | Potency, µM (series often up to 114 µM), inactives show top-dose activity change, negative = inhibition, actives largely listed as inhibitors | actives 0.56% (n = 390,000) | AID 540317; also: potency is read from the fitted curve at half-maximal effect; nearly all actives have a fitted effect of over 70% in size
Target sequence (P83916 whole entry, looked up): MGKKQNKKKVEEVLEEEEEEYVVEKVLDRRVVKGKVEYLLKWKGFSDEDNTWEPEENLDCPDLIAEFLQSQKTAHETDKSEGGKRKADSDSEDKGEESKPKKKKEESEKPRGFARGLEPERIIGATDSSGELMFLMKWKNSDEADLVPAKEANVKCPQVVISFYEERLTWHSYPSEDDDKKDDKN
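HP1-beta protein (50 nM final) preincubated 30 min at room temperature with biotinylated H3(1-18)K9me3 peptide (50 nM) in PBS pH 7.4, 0.01% Tween-20, then compound added for 30 min. AlphaScreen streptavidin donor/nickel chelate acceptor beads (10 ug/mL final), 30 min dark, luminescence read.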
BAZ2B block: inhibitors of human BAZ2B bromodomain; Q9UIF8; AlphaScreen BAZ2B-H3K14Ac peptide displacement; Potency, µM (top dose mostly 114 µM), inactives show at the top dose activity change, negative = inhibition, actives largely listed as inhibitors; actives 4.4% (n = 360,000); also: potency is read from the fitted curve at half-maximal effect; % is scaled to controls: 0 for no effect and ±100 for the full control effect; nearly all actives have a fitted effect of over 60% in size
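Complex of BAZ2B and biotin-H3K14Ac (50 nM apiece) forms over 30 min at RT, then faces library compounds up to 110 uM for another 30 min; AlphaScreen beads added, 20 min dark incubation, luminescence read.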
L3MBTL1 inh: inhibitors of human L3MBTL1; AlphaScreen L3MBTL1–H3K9me1 peptide binding; Potency, µM (series often up to 57.1 µM), for inactives: top-dose activity, negative = inhibition, most hits filed as inhibitors; actives 0.66% (n = 230,000); also: potency is read from the fitted curve at half-maximal effect; % is scaled to controls: 0 for no effect and ±100 for the full control effect; nearly all actives have a fitted effect of over 60% in size
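AlphaScreen proximity signal between nickel-chelate acceptor and streptavidin donor beads (final 10 ug/mL) reports binding of 50 nM L3MBTL1 to 75 nM biotin-H3 K9me1 peptide; complex incubated with compounds 30 min at room temperature; cefsulodin titration as control.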
JMJD2A Tudor: blocks the human JMJD2A Tudor domain. AlphaScreen JMJD2A-Tudor / H3K4me3 peptide binding. Potency, µM (highest dose often 114 µM), inactives show top-dose activity change, negative = inhibition, hits mostly inhibitors. AID 504339. actives 4.4% (n = 390,000); also: potency is read from the fitted curve at half-maximal effect; % is scaled to controls: 0 for no effect and ±100 for the full control effect; nearly all actives have a fitted effect of over 50% in size
PI5P4K alpha inh: inhibitors of human PI5P4K alpha. P48426. PI5P4Kalpha enzyme, ADP-Glo luminescence, 60 min; active compounds read low. max response, %. actives 1.2% (n = 330,000). AID 652105; active = max response of -50% or lower; inconclusive = between -30% and -50%; inactive = -30% or higher; also: value at the top dose of about 77 µM; % is scaled to controls: 0 for no effect and ±100 for the full control effect
Target sequence (P48426 whole entry, looked up): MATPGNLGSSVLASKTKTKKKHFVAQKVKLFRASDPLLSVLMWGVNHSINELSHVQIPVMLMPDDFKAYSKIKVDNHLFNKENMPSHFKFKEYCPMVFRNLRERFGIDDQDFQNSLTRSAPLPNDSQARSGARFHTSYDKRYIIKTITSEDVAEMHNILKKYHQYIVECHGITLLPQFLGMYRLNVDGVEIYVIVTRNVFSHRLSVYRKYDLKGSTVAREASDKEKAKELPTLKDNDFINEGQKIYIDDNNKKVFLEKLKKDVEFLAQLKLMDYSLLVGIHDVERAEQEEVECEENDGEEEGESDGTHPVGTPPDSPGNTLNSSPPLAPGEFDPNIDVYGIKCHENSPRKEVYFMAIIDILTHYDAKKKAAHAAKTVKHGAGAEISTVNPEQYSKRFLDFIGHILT
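Enzyme plus substrate dispensed, test compounds pinned in, then ATP (5 microM final) added. After 60 min at RT, ADP-Glo reagent 1 for 45 min and reagent 2 for 30 min preceded luminescence imaging.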
An asterisk follows results filed as active; ? = inconclusive; · = no result shown; ! = not confirmed by another sample; [ ] = dose if it differs, or a comment. This is a sample that favours compounds with a hit; in the whole collection about 11% have one here. Unless noted, calls follow the shape of the dose curve; as a rule, active = well fitted inhibition curve with a large enough effect; inconclusive = small, poorly fitted or top-dose-only effect; inactive = no such curve, though single readings can be large or run the other way.

SMILES | G9a inh | HP1b chromo inh | BAZ2B block | L3MBTL1 inh | JMJD2A Tudor | PI5P4K alpha inh
Cc1nc2cncnc2n(C2CC2)c1=O | -32.4%[0.501 µM] | · | · | · | · | ·
CC(=O)Nc1ccc(SCC(=O)Nc2cc(C)on2)cc1 | 44.7µM* | 46.2% | 5.4% | -13.2% | 0.3% | 6.9
Clc1ccc(C[n+]2csc3ccccc32)cc1 | ? | 22.6% | 50.1µM* | -0.4% | 50.1µM* | -19.8
COc1ccccc1-c1nn2c(-c3cc(-c4ccccc4)n[nH]3)nnc2s1 | · | 3.9%[57 µM] | · | · | -10.0%[57.1 µM] | ·
O=C(CSc1cccc[n+]1[O-])Nc1cc2c(cc1Cl)C(=O)c1ccccc1C2=O | 7.94µM* | 6.1% | ? | 12.2% | ? | -4.8
CC(C)[C@H](NC(=O)OCc1ccccc1)C(=O)OCC(=O)NCc1ccco1 | · | -17.0% | · | · | ? | ?
C/C(CC(=O)NC(C)(C)C)=N\NC(N)=S | 3.98µM* | ? | ? | 2.7% | ? | 0.6
Cc1ccc(C(=O)Nc2nc3nc(-c4ccccc4)cc(=O)n3[nH]2)cc1 | ? | 63.8% | ? | · | -2.2% | -11.7
Cc1cccc(Cn2c(=O)n(CCc3ccccc3)c(=O)c3sc4ccccc4c32)c1 | 11.6%[59 µM] | 42.8% | -13.0% | · | -12.6% | ·
Cc1cc(C)cc(-n2c3nc4ccccc4nc3c3c(=O)n(Cc4ccco4)cnc32)c1 | ? | 23.0% | 50.1µM* | · | -24.9% | -29.3
CCCCNC(=O)CCCn1c(=O)c2ccccc2n(Cc2cccc(Cl)c2)c1=O | -33.8%[59 µM] | 29.4% | -2.5% | · | -8.2% | ·
Cc1ccc(C(C(=O)NC2CCCCC2)N(C)Cc2ccccc2)cc1 (configuration not stated) | -1.4%[59 µM] | 3.1% | 1.4% | · | -14.3% | ·
CS(=O)(=O)N1CCCC(C(=O)NCCCN2CCc3ccccc3C2)C1 (configuration not stated) | 11.2µM* | 13.7% | 29.9% | 0.4% | 79.4µM* | ·
CN1C/C(=C/c2ccsc2)C(=O)/C(=C/c2ccsc2)C1 | ? | -9.7% | ? | 2.3% | ? | 1.3
CC(C)CSc1nc2c(c(=O)[nH]c(=O)n2C)n1CC(O)COc1cccc2ccccc12 (configuration not stated) | 3.98µM* | ? | -8.7% | -3.1% | ? | -19.6
CCN(CC)c1ccc(/C=N/Nc2ccccc2)c(O)c1 | ? | 15.8µM* | 44.7µM* | -8.8% | 28.2µM* | ·
C/C(=N/NS(=O)(=O)c1cc(C)ccc1C)c1c[nH]c2ccccc12 | ? | 15.7% | -21.1% | · | -14.0% | 2.7
COc1ccc(C(=O)C[n+]2cc(Br)cc3ccccc32)cc1[N+](=O)[O-] | 35.5µM* | 30.7% | -27.1% | · | 79.4µM* | -5.8
O=C(CSc1ccc2nnc(-c3cccnc3)n2n1)NCc1ccc2c(c1)OCO2 | ? | 33.3% | -5.6% | 4.9% | 56.2µM* | 0.7
COc1ccc2[nH]c3c(c2c1)CCNC3c1ccc([N+](=O)[O-])o1 (configuration not stated) | 31.6µM* | -8.8% | ? | · | 50.1µM* | ?
COc1ccc(CN(C(=O)Nc2cc(C)ccc2C)C2CCN(C(C)=O)CC2)cc1 | 10.9%[59 µM] | 16.5% | 1.0% | · | -10.9% | ·
O=c1c2ccccc2c(/C=N/n2cnnc2)c(O)n1-c1ccccc1 | -9.9%[12.7 µM] | 19.1% | ? | -10.2% | 89.1µM* | ·
Cc1ccc(-c2nc(NC(=O)CSc3cc(C)c4ccccc4n3)ns2)cc1 | 35.5µM* | -14.3% | 10µM*! | 6.5% | ? | 0.2
Cc1cc(/C=C\c2ccc3cc(N(C)C)ccc3[n+]2C)c(C)n1-c1ccccc1 | 12.6µM* | ? | 12.6µM* | 31.6µM* | 50.1µM* | ?
O=C(CN1C(=O)CCc2cc(Br)ccc21)Nc1ccc(OC(F)(F)F)cc1 | 7.1%[59 µM] | 14.5%[57 µM] | -12.7% | · | -9.9% | ·
SMILES | G9a inh | HP1b chromo inh | BAZ2B block | L3MBTL1 inh | JMJD2A Tudor | PI5P4K alpha inh
COc1ccc(/C=C2\N=C(C)OC2=O)cc1OC(C)=O | 28.2µM* | 9.7% | -1.7% | · | -13.7% | -5.0
CCc1ccc2c(c1)c(=O)c(S(=O)(=O)c1ccc(F)cc1)cn2CC(=O)Nc1ccc(C)cc1C | -17.6%[59 µM] | 17.3% | -4.3% | · | -3.3% | ·
CCCN(CC1CC1)C(=O)CSc1ncnc2sccc12 | 39.8µM* | 55.1% | 1.8% | 16.4% | -6.8% | -1.5
CSc1nnc(-c2ccccc2)n1N | -48.0% | 30.3% | -3.4% | 12.0% | 4.5% | -5.7
Cc1ccc(CNC(=O)c2ccc3c(=O)n(CCCN4CCCC4=O)c(=S)[nH]c3c2)cc1 | ? | 42.5% | -15.9% | · | 6.3% | -0.3
O=C(c1ccc2ccccc2n1)N1CCN(c2ccccc2)CC1 | -39.1% | 5.8% | 8.0% | 4.4% | -11.0% | ·
COc1ccc(C2Nc3ccccc3C(=O)N2NS(=O)(=O)c2ccc(C)cc2)c(OC)c1 (configuration not stated) | -1.7% | -4.0% | 9.7% | · | -13.1% | 7.2
Cc1cccc(N2CCN(C(=O)c3cn(C4CCCCC4)c(=O)c4c3c3ccccc3n4C)CC2)c1C | -1.9%[59 µM] | 40.1% | -0.8% | · | -28.1% | ·
Cc1ccc(Sc2cc(NCCCO)c([N+](=O)[O-])c3nonc23)cc1 | 50.1µM* | -5.4% | -25.1% | · | -11.8%[11.4 µM] | -12.4
O=c1c2cc(C(F)(F)F)ccc2sn1-c1ccccc1 | · | · | · | · | · | -102.2*
NC(=O)c1ccc(N2CCN(c3ccc(O)cc3)CC2)c([N+](=O)[O-])c1 | ? | 79.4µM* | ? | -4.3% | 25.1µM* | -54.7*
CN1c2ccc([N+](=O)[O-])cc2N(C)C1(C)c1ccccc1 (configuration not stated) | · | 10µM* | 8.91µM* | 14.1µM* | 10µM* | -7.2
OCCCCNCc1ccc(OCc2ccccc2Cl)cc1 | -3.0% | 24.2% | 3.1% | 0.1% | -19.8% | ·
COc1cc(C2C(C(=O)c3ccc(C)o3)=C(O)C(=O)N2c2cc(C)on2)cc(Br)c1O (configuration not stated) | ? | -7.0% | -6.3% | 2.8%[11.4 µM] | -24.8% | 4.7
COc1cc(OC)c(/C=N/n2c(C3CCCCC3)n[nH]c2=S)c(OC)c1 | 1.26µM* | -0.4% | -18.2% | · | 3.98µM* | -6.1
CCOc1ccc(Nc2nc3cc(S(=O)(=O)N(CC)CC)ccc3o2)cc1 | 2.24µM* | -52.5% | -27.2% | · | -16.8% | ?
COc1ccc(NC(=O)CN2CCC(C)CC2)cc1 | -6.3%[59 µM] | 21.6% | -2.4% | 24.4%[11.4 µM] | -6.3% | ·
COc1ccc(OC)c(NC(=O)CN2C(=O)CC(C)Sc3ccccc32)c1 (configuration not stated) | 5.0%[59 µM] | 16.7% | -15.5% | · | -9.1% | ·
